According to PubChem BioAssay (NCATS):
Several values for one entry are separate records, joined by “and”; a condition that tells them apart may be missing. Equal entries are not always repeated. Results filed as inconclusive are left out. Unmarked numbers belong to inactive results. Calls come from the whole dose curve; as a rule, active = well fitted inhibition curve with a large enough effect in the signal ratio, with a control signal flat (not every such curve was filed as active); inconclusive = small, poorly fitted or top-dose-only effect, or effect the other way, or a change in a side signal; inactive = flat fitted curve, though single readings scatter; the % refers to the signal ratio.

Target: Thyroid hormone receptor beta (Homo sapiens) (UniProt P10828)
Assay: qHTS assay for small molecule antagonists of thyroid hormone receptor beta signaling (AID 588547);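 note: cells stimulated with 0.4 nM T3 agonist during compound exposure; series mostly up to about 77 µM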
Settings: TR-UAS-bla HEK293, beta-lactamase ratio, antagonist mode, 18 h
Text: NIH Chemical Genomics Center [NCGC] U.S. Environmental Protection Agency [EPA] National Institutes of Environmental Health Sciences [NIEHS] National Toxicology Program [NTP] NCGC Assay Overview Thyroid hormone receptor (TR) belongs to nuclear hormone receptor superfamily. There are two subtypes for TR: TR-alpha and TR-beta. TR-beta plays a major role in regulating plasma cholesterol levels and it mediates the biological activities of thyroid hormone. Screening environmental chemicals on TR-beta signaling will provide important information for the mechanism of compound action.
NCGC Assay Protocol Summary Using a beta-lactamase reporter-gene under control of the TR response element, a cell-based assay [GeneBLAzer TR-UAS-bla-GripTite assay developed by Invitrogen] was used to measure TR-beta signaling in antagonist mode. TR-UAS-bla-GripTite HEK 293 cells were used with assay medium containing 2% charcoal/dextran FBS, 0.1 mM NEAA and 1 mM sodium pyruvate. The assay was performed in clear bottom black Greiner 1536-well plates. Library compounds were measured for their ability to inhibit the reporter gene activity. Compounds were screened in a titration series in 1536-well format. The fluorescence intensity (405 nm excitation, 460/530 nm emission) was measured using an EnVision plate reader. […] Concentration-response titration points for each compound were fitted to the Hill equation yielding concentrations of half-maximal inhibition (IC50) and maximal response (efficacy) values. qHTS protocol for TR-beta beta-lactamase assay in antagonist mode [Step] [Parameter] [Value] [Description] 1. Reagent; 5 uL; 2500 cells/well 2. Incubation; 37 C for 4 hrs 3. Compounds; 23 nL; 0.59 nM to 92 uM 4. Controls (DMSO); 23 nL 5. Agonist (Stimulator); 1uL; T3 at 0.4nM (final) concentrations 6. Incubation; 37 C for 18 hrs 7. Detection reagent; 1 uL of CCF4-dye 8. Incubation; RT for 2 hrs 9. Detection; Fluorescence; Envision plate reader
% is set by controls: 0 for no effect and ±100 for the full control effect.

Thyroid hormone receptor beta (Homo sapiens), sequence (P10828 whole entry, looked up): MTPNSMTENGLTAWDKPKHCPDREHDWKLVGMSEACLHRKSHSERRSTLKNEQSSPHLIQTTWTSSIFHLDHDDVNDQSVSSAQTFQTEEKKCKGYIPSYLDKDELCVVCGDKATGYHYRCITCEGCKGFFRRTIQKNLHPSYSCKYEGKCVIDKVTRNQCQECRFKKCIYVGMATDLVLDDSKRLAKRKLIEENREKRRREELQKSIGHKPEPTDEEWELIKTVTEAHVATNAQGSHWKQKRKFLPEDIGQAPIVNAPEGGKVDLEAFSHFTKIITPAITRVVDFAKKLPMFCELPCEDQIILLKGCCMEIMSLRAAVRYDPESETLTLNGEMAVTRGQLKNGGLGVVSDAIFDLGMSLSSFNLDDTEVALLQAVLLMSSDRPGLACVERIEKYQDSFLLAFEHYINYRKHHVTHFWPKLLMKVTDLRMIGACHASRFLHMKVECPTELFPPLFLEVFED

| Structure (SMILES) | activity change % (negative = inhibition) |
| --- | --- |
| CN1[C@H]2CC(OC(=O)[C@H](CO)c3ccccc3)C[C@H]1[C@H]1O[C@H]12 (stereo not given in full) | -22.7% and -1.59% |
| O=C1OC2(c3cc(Br)c(O)c(Br)c3Oc3c2cc(Br)c(O)c3Br)c2c(Cl)c(Cl)c(Cl)c(Cl)c21 | 2.12% |
| CCCCCC/C(C=O)=C\c1ccccc1 | 8.8% |
| CC1(C)CCC(C)(C)c2cc(C(=O)Nc3ccc(C(=O)O)cc3)ccc21 | 15.7% |
| CC1CCC(C(C)C)C(O)C1 (stereo not given) | -1.02% |
| CN(C)c1ccc(C2(c3ccc(N(C)C)cc3)OC(=O)c3cc(N(C)C)ccc32)cc1 | 12.5% |
| Cc1ccc(S(=O)(=O)Oc2ccc(N=Nc3ccc(-c4ccc(N=Nc5c(O)ccc6cc(S(=O)(=O)O)cc(S(=O)(=O)O)c56)c(C)c4)cc3C)cc2)cc1 | 6.13% |
| Cc1cc(Nc2ccc(O)cc2)ccc1N | -8.81% |
| ClC1=C(Cl)C(Cl)(Cl)C(Cl)=C1Cl | -17.2% and -1.82% |
| Cc1cccc(O)c1C | 4.76% |
| O=C=Nc1ccc(Cc2ccc(N=C=O)cc2)cc1 | -3.37% and 10% |
| C=C(C)c1ccccc1 | 2.47% |
| O=C(/C=C/c1ccc(O)c(O)c1)OC1C[C@](O)(C(=O)O)C[C@@H](O)[C@H]1O (stereo not given in full) | -9.6% and 0.221% |
| CO[C@H]1/C=C/O[C@@]2(C)Oc3c(C)c(O)c4c(O)c(c5c(c4c3C2=O)NC2(CCN(CC(C)C)CC2)N=5)=NC(=O)/C(C)=C\C=C\[C@H](C)[C@H](O)[C@@H](C)[C@@H](O)[C@@H](C)[C@H](OC(C)=O)[C@@H]1C | 5.09% |
| O=Cc1ccc(Cl)c(Cl)c1 | 11% |
